Reference: PubChem BioAssay AID624352 (Sanford-Burnham Center for Chemical Genomics, 2012)
The whole screen tested about 360,000 compounds, of which about 2,600 (0.72%) were called active. This excerpt belongs to a sample that is enriched for actives. Unmarked numbers belong to inactive results.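 The calls were made as follows: active = inhibition of the luminescence signal of 40% or more relative to plate controls, in a single-dose primary screen at 18.75 µM; inactive = the rest.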

Test: HIF-2a reporter inhibitors, primary screen, luminescence, 786-0 RCC cells (AID 624352)
Settings: 786-0 RCC cells HIF-2a reporter, luciferase luminescence, overnight; at 18.8 µM; hits give high values
Molecule `CC=CCn1c(SCCCc2ccccc2)nc2c1c(=O)[nH]c(=O)n2C` has an inhibition of 3.87%.
For `OCCC#Cc1ccc(N2C(c3ccsc3)=Cc3ccc(F)cc3C2c2c[nH]c3ccccc23)cc1` (configuration not stated), the inhibition was -21.5%.
In the case of `Cc1ccc2[nH]c(C(=O)O)c(NC(=O)c3ccccc3[N+](=O)[O-])c2c1`, the inhibition was 13.4%.
In the case of `O=[N+]([O-])c1c(NCCO)cc(Sc2nc3ccccc3s2)c2nonc12`, the inhibition was 87% (active).
`C[C@@H]1CN([C@@H](C)CO)C(=O)c2cccc(NS(=O)(=O)c3ccc(F)cc3)c2O[C@H]1CN(C)C(=O)NC1CCCCC1` showed an inhibition of -10.3%.
With `COc1cc(C=NC2CCCCC2)ccc1O` the inhibition was 2.1%.
In the case of `COc1ccc(NC(=O)CCCN2C(=O)C(c3ccccc3)Oc3cccnc32)cc1` (configuration not stated), the inhibition was 0.775%.
`CC1(C(=O)O)CCN1C(=O)/C=C/c1ccccc1` (configuration not stated) showed an inhibition of 3.94%.
Molecule `O=C(Cc1ccc(Cl)cc1)NCc1nc(-c2ccccc2)no1` has an inhibition of 8.68%.
`COc1ccc(CCNC(=O)C(=O)NCC2OCCN2S(=O)(=O)c2ccc(F)cc2)cc1OC` (configuration not stated) gave an inhibition of -5.35%.
With `Cc1cc(C)nc(S/C=C/C(=O)c2ccccc2)n1` the inhibition was 69.1% (active).
With `O=C(CSc1c2c(nc3ccc(Cl)cc13)CCCC2)NCc1ccco1` the inhibition was 17.8%.
With `Cc1cccc(C(=O)Nc2ccc(CC(=O)O)cc2)c1` the inhibition was 60.9% (active).
Molecule `O=S(=O)(NCc1ccccn1)c1ccc(Br)s1` has an inhibition of -3.82%.
With `CC(CC(=O)O)CC(=O)NNC(=O)c1cccc(Br)c1` (configuration not stated) the inhibition was 15.7%.
In the case of `CCCN(CC(=O)Nc1ccccc1OC)C(=O)CCC(=O)c1ccc(F)cc1`, the inhibition was -7.63%.
For `CCOCCc1c(O)nc(SCC(=O)NCc2ccco2)[nH]c1=O`, the inhibition was 11%.
Molecule `CN(C(=O)c1cccc(NC(=O)Cc2cccc(NC(=O)C3CCCN(C(=O)C4CC4)C3)c2)c1)C1CCC1` (configuration not stated) has an inhibition of 11.8%.
In the case of `Cc1ccc(CS(=O)(=O)c2ncc(Cl)c(C(=O)Nc3nnc(C)s3)n2)cc1`, the inhibition was 94.4% (active).
`Cc1ccc(OCCCC(=O)Nc2ccc3c(c2)OCCO3)cc1` showed an inhibition of 1.79%.
With `Fc1ccc2c(c1)C(c1cccnc1)=NNC(c1cccs1)=N2` the inhibition was 0.189%.
`C[C@H]1CN([C@@H](C)CO)C(=O)CCCn2cc(nn2)CO[C@@H]1CN(C)S(=O)(=O)c1cccs1` showed an inhibition of 6.28%.
Molecule `Cc1cccc(OCC(=O)OCC(=O)Nc2ccc(Cl)cn2)c1` has an inhibition of 11.3%.
With `CCNC(=O)C1(C)CCCN(C(=O)c2ccc3ccccc3n2)C1` (configuration not stated) the inhibition was 3.52%.
`O=C1CCC(CCC(=O)N2CCCC(C(=O)c3ccc(Cl)cc3)C2)=NN1` (configuration not stated) gave an inhibition of -12.6%.
Molecule `CC1(C(=O)NS(=O)(=O)c2cccc(OC(F)F)c2)CCN1C(=O)COc1ccc(Cl)cc1` (configuration not stated) has an inhibition of 6.16%.
With `COCC(C)n1c(C)cc(C(=O)COc2ccc(C)nc2[N+](=O)[O-])c1C` (configuration not stated) the inhibition was 50.6% (active).
Molecule `CC1CN(C(=O)COC(=O)c2cccc(NS(=O)(=O)c3ccccc3)c2)CC(C)O1` (configuration not stated) has an inhibition of 10.2%.
Work on `CCN1CCN(C(=O)C2(NC(=O)Nc3cccc(F)c3)CCCCC2)CC1` yielded an inhibition of 9.23%.
In the case of `CC(=O)OCc1cc(=O)n(C)c(=O)n1C`, the inhibition was -10.8%.
Molecule `c1ccc(-c2ccnc3nc(-n4cccc4)nn23)cc1` has an inhibition of -8.27%.
Molecule `OC(c1ccccc1)c1nccn1Cc1ccccc1` (configuration not stated) has an inhibition of 6.44%.
`CC(=O)c1cccc(-c2cnc3c(NC=O)cc(-c4ccc(N(C)C)cc4)cn23)c1` gave an inhibition of -15.5%.
For `COc1ccc(-c2cc(C(F)(F)F)nc(S(C)(=O)=O)n2)cc1OC`, the inhibition was 94.1% (active).
Work on `Cc1ccc(NC(=O)N2CCC(C(=O)NCc3ccc(F)cc3)CC2)cc1` yielded an inhibition of 11.1%.
Work on `COc1ccccc1CNC(=O)COc1ccc(C)nc1[N+](=O)[O-]` yielded an inhibition of -1.54%.
Work on `O=C(O)C1C2C=CC(O2)C1C(=O)NCCc1cccc(Cl)c1` (configuration not stated) yielded an inhibition of -2.61%.
For `NS(=O)(=O)c1cc(Cl)c(Cl)c(S(N)(=O)=O)c1`, the inhibition was -2.27%.
`O=C(c1cn(-c2ccccc2)nc1-c1cccnc1)N1CCN(S(=O)(=O)c2ccccc2F)CC1` gave an inhibition of 9.12%.
In the case of `COC(=O)c1ccc(COC(=O)c2cnccn2)cc1`, the inhibition was 9.27%.
Molecule `CN(CCC(=O)Nc1cc(S(=O)(=O)N(C)C)ccc1Cl)CC(=O)Nc1ccc(F)cc1` has an inhibition of 11.6%.
Molecule `CC(OC(=O)c1ccccc1NCCO)C(=O)Nc1ccnn1C(C)C` (configuration not stated) has an inhibition of 10%.
`Cc1cc(Cl)c(S(=O)(=O)N(C)C)cc1OCC(N)=O` showed an inhibition of 7%.
Molecule `CN(C)/C=C(/C(=O)c1ccccc1)S(=O)(=O)c1ccc(Cl)cc1` has an inhibition of -9.32%.
With `O=C(Nc1ccc2c(c1)OCCO2)C1CCCC1` the inhibition was 41.3% (active).
For `COc1ccc(C(=O)Nc2ccccc2C(=O)N/N=C/c2ccc(O)c(OC)c2)cc1`, the inhibition was 69.5% (active).
For `CSC1=NCCN1C(=O)c1ccc(S(=O)(=O)N2CCOCC2)cc1`, the inhibition was 4.81%.
